Assay outcomes from PubChem BioAssay.
Sampled rows, rich in hits. Any-hit rate of the full collection: about 2.8%.
KLK7 zymogen act: activators of human kallikrein-7 zymogen; 370,000 compounds, 0.9% hits; activation, % at 7 µM; purified proKLK7, EDANS-DABCYL substrate fluorescence; 100% is mature enzyme control, 0% vehicle;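 active = activation above the mean of all tested compounds plus 3 SD, computed per campaign excluding outliers beyond control limits, cut at about 13% in these data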
Target sequence (P49862 whole entry, looked up): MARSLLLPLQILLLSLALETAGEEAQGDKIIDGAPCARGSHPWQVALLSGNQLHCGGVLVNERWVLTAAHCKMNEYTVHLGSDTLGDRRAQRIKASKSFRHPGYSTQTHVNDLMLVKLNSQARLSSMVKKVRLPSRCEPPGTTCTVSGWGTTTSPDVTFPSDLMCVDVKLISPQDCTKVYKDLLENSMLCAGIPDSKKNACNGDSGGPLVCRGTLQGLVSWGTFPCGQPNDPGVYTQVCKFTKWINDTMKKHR
bovine MsrA act: activators of bovine methionine sulfoxide reductase A. purified bovine MsrA, absorbance read-out. activation, % at 10.6 µM. 360,000 compounds, 0.3% hits. AID 602163; in the data active = activation above about 7.5%
MsrA inh: inhibitors of bovine MsrA | purified bovine MsrA, absorbance read-out | inhibition, % at 15.5 µM | 360,000 compounds, 0.75% hits | AID 651718; in the data active = inhibition above about 4.5%
SMARCA2 act: increases SMARCA2 function in MMTV reporter cells; MG213 cells, MMTV-luciferase reporter, dexamethasone, overnight; activation, % at 9.1 µM; 370,000 compounds, 1% hits; AID 652017; in the data active = activation above about 7.8%
proKLK7 act conf: proKLK7 activation, confirmation. shares compounds with KLK7 zymogen act. purified proKLK7, EDANS-DABCYL substrate fluorescence; scaled: vehicle 0, mature enzyme 100. activation, % at 7 µM. 3,200 compounds, 68% hits;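 active = activation, as change over the incubation, above the mean of all tested compounds plus 3 SD, cut at about 13% in these data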
EDANS interfere: optically interferes with EDANS-DABCYL signal, flagging KLK7 hits. activation, % at 7 µM. AID 686952. shares compounds with KLK7 zymogen act. EDANS-DABCYL substrate fluorescence interference, no enzyme, 4 h; solvent 0%, active enzyme control 100%. 3,200 compounds, 80% hits;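 active = activation above the all-compound mean plus 3 SD, ignoring values outside control-based bounds, cut at about 4.8% in these data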;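 also: value is the 4 h activation minus the activation read at time zero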
EDANS interf: EDANS fluorescence interference in dose response, no enzyme; shares compounds with KLK7 zymogen act; EDANS-DABCYL peptide fluorescence interference; EC50, µM; 250 compounds, 20% hits;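 active = compounds that raise the fluorescence signal in this interference counterscreen, with EC50 at or below 10 µM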;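 also: intact quenched peptide substrate alone read at 355 nm excitation and 520 nm emission; signal is fluorescence gain from T0 to T4 after four hours at room temperature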
Numbers stand for hits.

Cc1cc(C)c2c(n1)nn1c(C)c(CCC(=O)NCc3ccco3)c(C)nc21 was read as KLK7 zymogen act 15, bovine MsrA act inactive, MsrA inh inactive, SMARCA2 act inactive, proKLK7 act conf inactive and EDANS interfere inactive.
Cn1cc(/C=C(\NC(=O)c2ccccc2)C(=O)NCCN2CCOCC2)c2ccccc21 was read as KLK7 zymogen act inactive, bovine MsrA act inactive, MsrA inh inactive and SMARCA2 act inactive.
Screening Cc1ccnc(NC(=S)NC(=O)c2cncc(Br)c2)c1 returned KLK7 zymogen act 12.9, bovine MsrA act inactive, MsrA inh inactive, SMARCA2 act inactive, proKLK7 act conf 14.4 and EDANS interfere 14.7.
CC1(Oc2cccc(C#N)c2)CCN(Cc2csc3ccccc23)C1 (stereo not given) was read as KLK7 zymogen act inactive, bovine MsrA act inactive, MsrA inh inactive and SMARCA2 act inactive.
`Cc1cc(C)c2c(N)c(C(=O)Nc3ccccc3Cl)sc2n1` gave KLK7 zymogen act inactive, bovine MsrA act inactive, MsrA inh inactive and SMARCA2 act inactive.
For CCCCc1c(-c2ccccc2OC)ncn1Cc1c(F)cccc1F the results were KLK7 zymogen act inactive, MsrA inh inactive and SMARCA2 act inactive.
Cc1[nH]c2ccccc2c1CCCO was read as KLK7 zymogen act inactive, MsrA inh inactive and SMARCA2 act inactive.
COc1cc(NC(=O)c2ccco2)c(OC)cc1NC(=O)CCC(=O)Nc1cc(C)cc(C)c1 was read as KLK7 zymogen act inactive, bovine MsrA act inactive, MsrA inh inactive and SMARCA2 act inactive.
`Nc1nc2ccc(Cl)cc2cc1C(=O)NCCCN1CCOCC1` gave KLK7 zymogen act 19, MsrA inh inactive, SMARCA2 act inactive, proKLK7 act conf 15, EDANS interfere 12 and EDANS interf inactive.
Cn1c(=O)c2cc(NC(=O)OCCF)ccc2n1Cc1cccc(C(F)(F)F)c1 was read as KLK7 zymogen act 13, bovine MsrA act inactive, MsrA inh inactive, SMARCA2 act inactive, proKLK7 act conf inactive and EDANS interfere 5.7.
Screening COC(=O)[C@]12C[C@H](CC(=O)NCC3CCCCC3)C(=O)N(Cc3cccc4ccccc34)C1=C[C@H](C(C)C)O[C@@H]2C1CC1 returned KLK7 zymogen act inactive and SMARCA2 act inactive.
`O=C(NNc1cccc(Cl)n1)c1c(Cl)cccc1Cl` gave KLK7 zymogen act inactive, bovine MsrA act inactive, MsrA inh inactive and SMARCA2 act inactive.
Screening Oc1ccc(C[C@H]2CNC(=S)N2CC2CCCN2C[C@H](Cc2ccccc2)N2C[C@H](Cc3ccc(O)cc3)N(CC3CCCCCC3)C2=S)cc1 (stereo not given in full) returned KLK7 zymogen act inactive, bovine MsrA act inactive, MsrA inh inactive and SMARCA2 act inactive.
COc1ccccc1C(=O)Oc1ccc2ccc(=O)oc2c1 was read as KLK7 zymogen act 356, bovine MsrA act inactive, MsrA inh inactive, SMARCA2 act inactive, proKLK7 act conf 693 and EDANS interfere 694.
`CCSc1nnc(-c2ccco2)n1C` gave KLK7 zymogen act inactive and SMARCA2 act inactive.
CCCc1cc(=O)oc2c3c(cc(OCC(=O)NCCCn4ccnc4)c12)OC(C)(C)CC3 was read as KLK7 zymogen act 17.2, bovine MsrA act inactive, MsrA inh inactive, SMARCA2 act inactive, proKLK7 act conf inactive and EDANS interfere inactive.
Cc1ccc(S(=O)(=O)c2c(N)n(NC(=O)C3CC3)c3nc4ccccc4nc23)cc1 was read as KLK7 zymogen act 37.1, bovine MsrA act inactive, MsrA inh inactive, SMARCA2 act inactive, proKLK7 act conf inactive and EDANS interfere 4.1.
For COc1ccc2cc(C(=O)C3CCCN(Cc4ccccn4)C3)ccc2c1 (stereo not given) the results were KLK7 zymogen act 39, bovine MsrA act inactive, MsrA inh inactive, SMARCA2 act inactive, proKLK7 act conf inactive and EDANS interfere inactive.
Screening COc1ccccc1-c1c(C)oc2c(CN3CCN(C)CC3)c(O)ccc2c1=O returned KLK7 zymogen act 62, bovine MsrA act inactive, MsrA inh inactive, SMARCA2 act inactive, proKLK7 act conf 60 and EDANS interfere 74.
O=C(N/N=C/C=C\c1cccc([N+](=O)[O-])c1)c1ccccn1 was read as KLK7 zymogen act inactive, bovine MsrA act inactive, MsrA inh inactive and SMARCA2 act inactive.
`O=c1[nH]c(NCCCO)nc2c1C1(CCCC1)Cc1ccccc1-2` gave KLK7 zymogen act 12.8, bovine MsrA act inactive, MsrA inh inactive, SMARCA2 act inactive, proKLK7 act conf inactive and EDANS interfere inactive.
`CCOc1ccc2nc(SCC(=O)N(C)C3CCS(=O)(=O)C3)[nH]c2c1` (stereo not given) gave KLK7 zymogen act inactive, bovine MsrA act inactive, MsrA inh inactive and SMARCA2 act inactive.
Screening CCCCCCn1c(=O)[nH]c2nc3cc(N)ccc3nc2c1=O returned KLK7 zymogen act 14, MsrA inh inactive, SMARCA2 act inactive, proKLK7 act conf 19 and EDANS interfere 20.
For Cc1cccc2c1-c1sc(C(=O)NCCCN3CCC(C)CC3)cc1CO2 the results were KLK7 zymogen act 48.9, bovine MsrA act inactive, MsrA inh inactive, SMARCA2 act inactive, proKLK7 act conf 64.4 and EDANS interfere 64.6.
`CCn1ccnc1CN1CCCC(C(=O)c2ccc3cc(OC)ccc3c2)C1` (stereo not given) gave KLK7 zymogen act 36, bovine MsrA act inactive, MsrA inh inactive, SMARCA2 act inactive, proKLK7 act conf inactive and EDANS interfere inactive.
`CC1CCN(C(=O)c2cc3c(=O)n4ccccc4nc3s2)CC1` gave KLK7 zymogen act 23.3, bovine MsrA act inactive, MsrA inh inactive, SMARCA2 act inactive, proKLK7 act conf 23.1 and EDANS interfere 25.9.
For CCOP(=O)(OCC)C(NC(=O)c1cccs1)C(F)(F)F (stereo not given) the results were KLK7 zymogen act 167, bovine MsrA act inactive, MsrA inh inactive, SMARCA2 act inactive, proKLK7 act conf 241 and EDANS interfere 247.
Screening CCCCc1cc(=O)oc2cc(O)cc(O)c12 returned KLK7 zymogen act 78, bovine MsrA act inactive, MsrA inh inactive, SMARCA2 act inactive, proKLK7 act conf 70 and EDANS interfere 70.
